{
  "source": "PubChem BioAssay (NCATS)",
  "note": "Values joined by “and” are separate entries in the source; they are usually repeats but may differ in a detail not shown here. Equal values may be shown once. Records with an inconclusive call do not appear. Values without a mark were called inactive. Active and inactive are the calls of the source. The call rests on the fitted dose curve; in most records, active means well fitted cell-killing curve with a large enough effect; inconclusive means small, poorly fitted or top-dose-only effect; inactive means flat fitted curve, though single readings scatter.",
  "data": [
    {"test": "Cellular viability qHTS for adrenocortical cancer (ACC) cell line NCI-H295R (AID 1963990); further: nearly all actives have a fitted effect of over 60% in size", "details": "CellTiter-Glo ATP luminescence, 48 h; series mostly up to 46.1 µM; activity change, negative = viability loss: at the top concentration", "description": "PI: Naris Nilubol, MD Surgical Oncology Program, National Cancer Institute (NCI) National Institute of Health (NIH), Bethesda, Maryland Adrenocortical cancer (ACC) is a rare malignancy with poor survival outcomes and few treatment options. Currently, mitotane is the only FDA-approved therapy for ACC. Although adjuvant radiation therapy is rarely utilized, it has the potential to improve survival in select cases. Through a quantitative high-throughput drug screen (qHTS), we identified auranofin (AF), a thioredoxin reductase (TXNRD) inhibitor, as a promising candidate drug. This study aims to evaluate whether AF can enhance the efficacy of radiation therapy in the treatment of ACC. Two human ACC cell lines, SW-13 and NCI-H295R, were screened using the National Center for Advancing Translational Sciences (NCATS) Pharmaceutical Collection (NPC) and the Mechanism Interrogation PlatE (MIPE) library (~4,991 compounds). CellTiter-Glo (Cat # G7570, Promega, Madison, WI) was utilized to measure cell viability. Described herein are the results of the corresponding viability assay.\nPROTOCOL TABLE (as described by Inglese J, Shamu CE and Guy RK. 2007) SEQUENCE No. (e.g., 1, 2, 3, etc.); […] (e.g., Cells, Incubation, Reagent, etc.); VALUE; DESCRIPTION. 1; Cells; 5 uL; white, solid-bottom, 1536-well tissue-culture treated plates. 2; Time; overnight culture at 37C with 5% CO2. 3; Compounds and control; 23 nL; Kalypsis pin tool (Wako USA) equipped with a 1536-well pin head to transfer to the assay plates. 4; Time; 48 hours; 37C with 5% CO2. 5; Reagent; 4 uL; CellTiter-Glo luminescent substrate mix. 6; Time; 20 min at room temperature. 7; Detection; Luminescence; ViewLux plate reader NOTES (numbers refer to Sequence numbers above) 1. NCI-H295R cells were harvested from a T175 flask and resuspended in ITS-supplemented DMEM serum-free medium at a concentration of 300 000 cells/mL. Then 5 uL of resuspended cells were dispensed into each well of white, solid-bottom, 1536-well tissue-culture-treated plates using a multidrop combi dispenser. The plates were covered with stainless steel gasket lids. 2-3. The plates were cultured overnight at 37C with 5% CO2. Twenty-three nL of compounds (eight selected concentrations from the NPC / MIPE) or positive control (10 mM stock of bortezomib) in DMSO was transferred to each well of the assay plate using a pin tool (Kalypsys, San Diego, CA, USA). The final concentration of the compounds in the 5 uL assay volume ranged from 0.5 nM to 46 uM. 4-6. After 48 hours of incubation at 37C and 5% CO2, 4 uL of CellTilter-Glo luminescent substrate mix (Promega, Madison, WI, USA) was added to each well. Then the plates were incubated for 20 minutes at room temperature. 7. After incubation, luminescence was measured using a ViewLux plate reader (PerkinElmer, Waltham, MA, USA) with a clear filter was used to measure the number of metabolically competent cells. To determine compound activity in the qHTS assay, the titration-response data for each sample was plotted and modeled by a four-parameter logistic fit yielding IC50 and efficacy (maximal response) values. Raw plate reads for each titration point were normalized relative to positive control ([…], 100% inhibition) and DMSO-only wells (basal, 0%). REFERENCES: Inglese J, Shamu CE and Guy RK, Reporting data from high throughput screening of small molecule libraries, Nature Chemical Biology, 2007, 3(8): 438-441. doi.org/10.1038/nchembio0807-438.", "units": {"activity change, negative = viability loss": "%"}, "values": [
      {"compound": "COc1c2occc2cc2ccc(=O)oc12", "Potency": "inactive"},
      {"compound": "Cc1ncc(CO)c(CO)c1O", "activity change, negative = viability loss": -9.5},
      {"compound": "COc1ccc2cccc(CCNC(C)=O)c2c1", "Potency": "inactive"},
      {"compound": "O=C(NO)c1cnc(NC2(c3ccccc3)CC2)nc1", "Potency": "3.98 µM (active)"},
      {"compound": "CC(C)Oc1ccc(-c2nc(-c3cccc4c3CC[C@@H]4NCCO)no2)cc1C#N", "Potency": "28.2 µM (active)"},
      {"compound": "COc1ccc(/C=N/NC(=O)c2ccncc2)cc1OC", "activity change, negative = viability loss": 3.52},
      {"compound": "O=C(/C=C\\n1cnc(-c2cc(C(F)(F)F)cc(C(F)(F)F)c2)n1)NNc1ccccn1", "Potency": "3.98 µM (active)"},
      {"compound": "C[C@]12C=CC(=O)C=C1CC[C@@H]1[C@@H]2C(=O)C[C@@]2(C)[C@H]1CC[C@]2(O)C(=O)CO", "Potency": "inactive"},
      {"compound": "Cc1cc(C(=O)NOCCO)c(Nc2ccc(I)cc2F)n(C)c1=O", "activity change, negative = viability loss": -13.6},
      {"compound": "CC(C)C[C@H](NC(=O)c1cc2ccccc2s1)C(=O)N1CCN(C(=O)[C@H](CO)NS(=O)(=O)c2ccc(Cl)cc2Cl)CC1", "Potency": "25.1 µM (active)"},
      {"compound": "N#Cc1ccc(-c2c(-c3ncn[nH]3)sc(N3CCOCC3)c2C#N)c(F)c1", "Potency": "4.47 µM (active)"},
      {"compound": "CCCCCN(CCCCC)C(=O)C(CCC(=O)O)NC(=O)c1ccc(Cl)c(Cl)c1", "note": "(stereo not given)", "activity change, negative = viability loss": 0.154},
      {"compound": "CC(C(=O)O)c1cccc(C(=O)c2ccccc2)c1", "note": "(stereo not given)", "Potency": "inactive"},
      {"compound": "Cc1ccc(C(N)=O)cc1Nc1nccc(-c2cn(C(C)C)c3cnccc23)n1", "Potency": "12.6 µM (active)"},
      {"compound": "COc1cc2c(cc1OC)CN(CCc1ccc(NC(=O)c3cccc4c(=O)c5cccc(OC)c5[nH]c34)cc1)CC2", "activity change, negative = viability loss": -18.3},
      {"compound": "CN(C)CCN(Cc1ccsc1)c1ccccn1", "activity change, negative = viability loss": 1.38},
      {"compound": "C#C[C@]1(O)CC[C@H]2[C@@H]3CCc4cc(OC5CCCC5)ccc4[C@H]3CC[C@@]21C", "Potency": "14.6 µM (active)"},
      {"compound": "O=C(NCC(=O)N1CCCC1)Nc1ccc2cnccc2c1", "activity change, negative = viability loss": -18.5},
      {"compound": "CN1C(=O)CC[C@H]1c1cccnc1", "activity change, negative = viability loss": 6.5},
      {"compound": "O=[N+]([O-])c1nccn1CO[C@@H](CO)[C@H](O)CO", "activity change, negative = viability loss": -21.7},
      {"compound": "COc1cc(S(N)(=O)=O)cc(C(=O)O)c1OC", "activity change, negative = viability loss": 7.04},
      {"compound": "CC(C)(O)[C@H]1CC[C@@](C)([C@H]2[C@@H](O)C[C@@]3(C)[C@@H]4C[C@H](O[C@@H]5O[C@H](CO)[C@@H](O)[C@H](O)[C@H]5O)[C@H]5C(C)(C)[C@@H](O[C@@H]6OC[C@@H](O)[C@H](O)[C@H]6O)CC[C@@]56C[C@@]46CC[C@]23C)O1", "activity change, negative = viability loss": -6.99},
      {"compound": "OC[C@H]1O[C@@H](O[C@@H]2[C@@H](CO)O[C@](O)(CO)[C@H]2O)[C@H](O)[C@@H](O)[C@H]1O", "Potency": "inactive"},
      {"compound": "COC(=O)c1ccc(O)cc1", "activity change, negative = viability loss": -3.42},
      {"compound": "CC#C[C@@H](CC(=O)O)c1ccc(OCc2cccc(-c3ccc(C(F)(F)F)cc3)c2)cc1", "Potency": "31.6 µM (active)"},
      {"compound": "CC(C)(O)CC(=O)NCCn1ccc2ncnc(Nc3ccc(Oc4cccc(C(F)(F)F)c4)c(Cl)c3)c21", "Potency": "8.91 µM (active)"},
      {"compound": "CCN(CC)CCOc1ccc(Nc2ncc3cc(-c4c(Cl)cccc4Cl)c(=O)n(C)c3n2)cc1", "Potency": "0.794 µM (active)"},
      {"compound": "COc1cc2nccc(Oc3ccc(NC(=O)c4cn(C(C)C)c(=O)n(-c5ccc(F)cc5)c4=O)cc3F)c2cc1OC", "activity change, negative = viability loss": -1.29},
      {"compound": "CNC(=O)c1cc(Oc2ccc(NC(=O)Nc3ccc(Cl)c(C(F)(F)F)c3)cc2)ccn1", "Potency": "11.2 µM (active) and 10.3 µM (active)"},
      {"compound": "COc1ccccc1C(=O)Nc1cc2c(cc1N1CCNC[C@H]1C)n(C)c(=O)n2C", "activity change, negative = viability loss": -29.7},
      {"compound": "Cc1ccc(S(=O)(=O)Nc2cc(-c3ccc(C#N)s3)ccc2C)cc1", "Potency": "0.0316 µM (active)"},
      {"compound": "C=CC(=O)Nc1cc2c(Nc3ccc(F)c(Cl)c3)ncnc2cc1OCCCN1CCOCC1", "Potency": "1.46 µM (active) and 6.31 µM (active)"},
      {"compound": "C[C@@H]1C[C@H]2[C@@H]3C[C@H](F)C4=CC(=O)C(Cl)=C[C@]4(C)[C@@]3(F)[C@@H](O)C[C@]2(C)[C@@]1(O)C(=O)CO", "activity change, negative = viability loss": -17.7},
      {"compound": "OCCCNc1cc(-c2ccnc(Nc3cccc(Cl)c3)n2)ccn1", "Potency": "0.316 µM (active)"},
      {"compound": "CC(=O)OCC(=O)NCCCOc1cccc(CN2CCCCC2)c1", "activity change, negative = viability loss": -11.3},
      {"compound": "N#Cc1ccc(N(Cc2ccc(Br)cc2)n2cnnc2)cc1", "activity change, negative = viability loss": -0.243},
      {"compound": "COc1ccc(F)c(F)c1C(=O)c1cnc(NC2CCN(S(C)(=O)=O)CC2)nc1N", "Potency": "3.16 µM (active)"},
      {"compound": "COc1c(N2C[C@@H]3CCCN[C@@H]3C2)c(F)cc2c(=O)c(C(=O)O)cn(C3CC3)c12", "activity change, negative = viability loss": -15.9},
      {"compound": "NC(N)=Nc1nc(CSCC/C(N)=N/S(N)(=O)=O)cs1", "activity change, negative = viability loss": 8.4},
      {"compound": "COc1cc(C(C)C)c2c(c1)S(=O)(=O)N(COc1cc(=O)n3cccc(OCCN4CCCCC4)c3n1)C2=O", "Potency": "17.8 µM (active)"}
    ]}
  ]
}
